Most compounds without a hit are left out; they make up all but 6.9% or so of the library.
SW480 rerep = DNA re-replication induction in SW480 cells | Potency, µM (series often up to 46.1 µM), for the others: at the top dose re-replication activation, usual class: activators | SW480 DNA re-replication, Hoechst DNA content imaging, 48 h | AID 624297 | hit rate 1.8% among 340,000; note: potency is the fitted concentration of half-maximal effect; % of control where 0% means no effect; nearly all actives have a fitted effect of over 55% in size
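Image-based read-out: total Hoechst fluorescence of nuclei (405 nm excitation, 500-530 nm emission), with hits raising the fraction of high-intensity nuclei. SW480 colon cells incubated 48 hr with compounds at 37 C.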
Giardia killer = Giardia lamblia killing; Giardia lamblia trophozoite viability; AID 540267; activity change, % at 7.66 µM, hits read low; hit rate 0.15% among 340,000; in the data active = activity change below about -80%; inconclusive = between about -30% and that limit;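 note: parasites exposed to compound for two days anaerobically before the ATP read; % is set by controls: 0 for no effect and ±100 for the full control effect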
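Giardia trophozoites, 100 cells per well, were exposed to compounds for 48 hrs at 37 deg C under anaerobic conditions; viability was then read as ATP content by bioluminescence after 15-30 min at room temperature.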
Vif-A3G inh = Vif-A3G binding inhibition; Potency, µM (titrated, usually from 46.1 µM), for inactives: top-dose activity, negative = active, usual class: inhibitors; AID 602310; Q9HC16; hit rate 0.076% among 410,000; HeLa A3G-eYFP + Vif (tagged APOBEC3G with the HIV-1 protein that degrades it), YFP fluorescence, overnight; note: potency is the fitted concentration of half-maximal effect; % is set by controls: 0 for no effect and ±100 for the full control effect; nearly all actives have a fitted effect of over 60% in size
Target sequence (Q9HC16 whole entry, looked up): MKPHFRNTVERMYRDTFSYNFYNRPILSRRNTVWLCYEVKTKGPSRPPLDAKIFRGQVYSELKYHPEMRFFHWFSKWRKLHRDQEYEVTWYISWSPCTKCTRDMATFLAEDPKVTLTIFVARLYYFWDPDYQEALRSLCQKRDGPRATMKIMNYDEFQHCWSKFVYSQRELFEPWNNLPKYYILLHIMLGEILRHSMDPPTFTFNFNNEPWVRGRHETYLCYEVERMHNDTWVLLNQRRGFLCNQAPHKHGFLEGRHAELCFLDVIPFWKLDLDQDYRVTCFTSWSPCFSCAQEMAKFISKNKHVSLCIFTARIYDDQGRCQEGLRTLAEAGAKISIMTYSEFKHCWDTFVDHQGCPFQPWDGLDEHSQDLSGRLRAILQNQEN
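Read-out is eYFP fluorescence (Ex 488/Em 500-530) from Vif-expressing HeLa A3G-eYFP cells; more signal means A3G escaped Vif-mediated degradation. Cells plated overnight, compound pinned in, incubated overnight at 37 deg C.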
MCF10A rereplic = inducers of DNA re-replication in MCF 10A breast cells | MCF 10A DNA re-replication, Hoechst nuclear intensity, 48 h | Potency, µM (series often up to 46.1 µM), for the others: at the highest dose activity, positive = re-replication, hits mostly activators | hit rate 2.9% among 350,000; note: potency is the fitted concentration of half-maximal effect; % of control where 0% means no effect; nearly all actives have a fitted effect of over 50% in size
IL-1B inflam inh = inhibitors of inflammasome signaling (IL-1 beta secretion). THP-1 LPS/ATP IL-1B secretion, AlphaLISA, 16 h; active compounds read low. activity change, % at 57.5 µM. hit rate 4.7% among 360,000; in the data active = activity change below about -50%; inconclusive = mostly about -30% to -49%; note: % is set by controls: 0 for no effect and ±100 for the full control effect
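Secreted IL-1B measured by AlphaLISA bead assay after 16 h compound exposure of THP-1 cells; compounds (final up to 57.5 uM) added 1 h before LPS (250 ng/mL) and ATP (1.25 mM) stimulation; lower signal means less secretion.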
Vif-APOBEC3F blk = inhibitors of Vif-A3F interaction | HeLa A3F-eYFP + Vif (tagged APOBEC3F with the HIV-1 protein that degrades it), YFP fluorescence increase | Potency, µM (doses to about 46.1 µM), inactives show top-dose activity, negative = active | hit rate 0.2% among 390,000 | AID 602313; note: potency is the fitted concentration of half-maximal effect; % of control where 0% means no effect; nearly all actives have a fitted effect of over 65% in size
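HeLa cells stably expressing A3F-eYFP plus Vif, plated and incubated overnight at 37 deg C, then exposed to compounds overnight at 37 deg C. Blocked degradation read as raised yellow fluorescence (Ex 488/Em 500-530).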
* hit, by the source's call; ? = inconclusive; . = not tested or not shown. Unless noted, calls come from the whole dose curve; as a rule, active = well fitted curve in the direction sought with a large enough effect; inconclusive = small, poorly fitted or top-dose-only effect, or another doubt; inactive = no such curve, though single readings can be large; an effect the other way counts as inactive or inconclusive.

SMILES	SW480 rerep	Giardia killer	Vif-A3G inh	MCF10A rereplic	IL-1B inflam inh	Vif-APOBEC3F blk
COc1ccc2c(c1)c1nc3ccccc3nc1n2Cc1ccc(OC)c(OC)c1	-3%	6	?	8.2µM*	1	25µM*
CN(C)CCCN(C(=O)COc1ccc(Cl)cc1)c1nc2ccc(F)cc2s1	12%	0	4%	-2%	-65*	-6%
COc1cccc(C(=O)N2CCC[C@H]2C(=O)N2CCC[C@H]2C(=O)NCc2ccc(F)cc2F)c1	.	.	.	.	26	.
CCOC(=O)Cn1c2ccc(OC)cc2c2nc3ccccc3nc21	-3%	-14	4%	6%	9	?
COc1ccc(CC(=O)Nc2ccc(-c3noc(-c4ccccc4OC)n3)cc2)cc1	2%	9	1%	12%	-63*	1%
Cc1ccccc1-c1nc(CN2CCC(C(=O)NCCc3ccccc3)CC2)c(C)o1	.	.	4%	.	.	-4%
Cc1ccc(NC(=O)CC(C)S(=O)(=O)c2ccc3c(c2)NC(=O)CO3)c(C)c1 (centres undefined)	.	.	1%	.	.	1%
Cc1ccc(CNC(=O)c2cccc(Nc3nc4ccccc4n4nnnc34)c2)cc1	.	.	-18%	.	.	?
CCN(CC)CCN(C(=O)c1ccc(C(=O)c2ccccc2)cc1)c1nc2c(OC)cccc2s1	-10%	-26	-4%	0%	-66*	-16%
CCCCNc1c(-c2ccc(OC)c(SC3CCCCC3)c2)nc2ccc(Cl)cn12	11%	2	2%	21µM*	-27	?
COc1cccc(C(=O)c2sc(NC(C)C)nc2N)c1	?	17	-7%	5.8µM*	-107*	1%
CN1CCCC(CC2c3ccccc3Sc3ccccc32)C1 (centres undefined)	-11%	-10	3%	-29%	-58*	-5%
O=C(Nc1ccc(N2CCCC2)c(Cl)c1)c1ccc2c(c1)OCCO2	1%	-19	3%	11%	-64*	9%
Cc1ccc(CCNC(=O)CCCn2c(=O)c3ccccc3n(Cc3ccccc3C)c2=O)cc1	.	.	-5%	.	.	0%
CCCN(Cc1cccs1)C(=O)Nc1cc(OC)ccc1OC	.	.	-1%	.	.	9%
N#Cc1cccc(NC(=O)c2cc3c(s2)-c2ccc(Cl)cc2SC3)c1	.	.	-11%	.	.	?
CCc1ccc(-n2nc(C)c3c(C)cc(=O)n(CC(=O)Nc4ccc(OC)c(OC)c4)c32)cc1	.	.	0%	.	.	-1%
O=C(Nc1ccc(OC(F)(F)F)cc1)c1cc(S(=O)(=O)N2CCCCC2)ccc1N1CCOCC1	.	.	-1%	.	-14	-1%
CCn1nnc(NC(=O)c2ccc([N+](=O)[O-])o2)n1	?	-103*	?	15µM*	-78*	4%
COCCc1nn2c(=O)cc(COC(=O)c3ccc(C(C)(C)C)cc3)nc2s1	.	.	4%	.	.	-2%
COc1cc(OC)cc(-c2c(-c3cccs3)c3cc(-c4cnc(N)nc4)ccc3n2C)c1	?	7	?	23µM*	-4	-14%
CCOC(=O)c1c(C)[nH]c(CCC(=O)Nc2ccc(C)c(F)c2)c1C	.	.	1%	.	.	4%
CCCC1(CCC)NC(=O)N(CC(=O)Nc2ccc(Cl)c(S(=O)(=O)N3CCOCC3)c2)C1=O	-1%	0	1%	16%	-63*	8%
Cn1c(NC(=O)c2ccc(F)cc2)c(-c2cccs2)c(=O)c2ccccc21	2%	9	2%	-6%	-58*	0%
C/C(=N\Nc1cc(C)nc(-c2ccccc2O)n1)c1ccccc1	?	-19	-5%	?	-68*	-1%
SMILES	SW480 rerep	Giardia killer	Vif-A3G inh	MCF10A rereplic	IL-1B inflam inh	Vif-APOBEC3F blk
CC(NC(=O)COC(=O)c1ccco1)C12CC3CC(CC(C3)C1)C2 (centres undefined)	.	7	4%	.	.	.
COc1ccc(C(=O)/C=C2/C(=O)Nc3ccccc32)cc1OC	?	8	-26%	8.2µM*	-82*	-19%
COc1ccc(NC(=O)C(Cl)=C(Cl)Cl)cn1	?	-2	?	21µM*	-97*	-13%
O=C(Nc1ccccc1OCc1cc(=O)n2ccccc2n1)c1cccc(Br)c1	.	.	4%	.	.	-9%
COc1ccc(OC)c(Nc2c3c(nc4ccccc24)CCC3)c1	4.1µM*	10	?	3.3µM*	-75*	2%
Fc1cccc(CSc2ccc(-c3ccc4c(c3)OCO4)nn2)c1	-6%	-13	-4%	16%	-2	-16%
Cc1c(O)nc2ccccn2c1=O	-5%	-10	0%	-1%	-65*	6%
COc1cc2c(NC3CCN(C)CC3)nc(N3CCCN(C)CC3)nc2cc1OCCCCCCN(C)C	.	.	4%	.	.	.
CC1CC(O)CC(C)(C)C1 (centres undefined)	6%	.	.	2%	.	.
CCOC(=O)[C@]12CCCC=C1N(Cc1ccc(Cl)cc1Cl)C(=O)[C@H](CC(=O)NCc1cccs1)C2	.	.	.	.	-29	.
CCN(CC)CCOC(=O)c1ccc(NC(=O)c2nn(-c3ccc(C)cc3)c(=O)c3c2c2ccccc2n3C)cc1	.	.	?	.	.	-1%
N#CC1=C(N)Oc2cc3ccccc3cc2C1c1cccs1 (centres undefined)	?	-6	-22%	?	0	-25%
O=C(CN(c1cccc([N+](=O)[O-])c1)S(=O)(=O)c1ccccc1)NCc1ccccc1	-2%	4	-1%	14%	15	5%
O=C(Cc1cccs1)N/N=C/C(Br)=C/c1ccccc1	14%	3	1%	18µM*	-7	-6%
O=c1cc(NS(=O)(=O)c2ccccc2)nc(SCc2ccc(Cl)cc2)[nH]1	-4%	7	-1%	?	-56*	-23%
COc1ccc(OC)c2sc(N(Cc3cccnc3)C(=O)c3ccc(C(C)=O)cc3)nc12	.	.	-7%	.	.	1%
CS(=O)(=O)Nc1ccc(-c2ccc(/C=C3\SC(N)=NC3=O)o2)cc1	14%	1	-6%	23µM*	23	-10%
O=C(O)c1cn(-c2ccccc2)nc1-c1ccc(F)cc1	106%	21	1%	13µM*	15	11%
CCN1CC(CNCc2cn(-c3ccc(OC)cc3)nc2-c2ccccc2Cl)CC1=O (centres undefined)	-10%	6	-1%	-5%	-51*	-2%
CN(C(=O)Cc1ccccc1OC(=O)c1ccccc1)c1ccccc1I	.	2	-4%	.	.	.
CCc1ccc(N(CC)C(=O)c2ccc3c(Cl)c4c(nc3c2)CCC4)cc1	?	-9	1%	?	-51*	4%

High-throughput results from PubChem BioAssay.
